Source: PubChem BioAssay (NCATS)
Records with an inconclusive call do not appear. Active and inactive are the calls of the source. The call rests on the fitted dose curve; in most records, active means well fitted inhibition curve with a large enough effect; inconclusive means small, poorly fitted or top-dose-only effect; inactive means flat fitted curve, though single readings scatter.
On the % scale 0 is the no-effect control and ±100 the full control effect; potency means the concentration at half of the fitted maximal effect.

System: not listed separately
Experiment: Drug repurposing screens with cells derived from glioblastoma tumor samples (AID 1345199); further: nearly all actives have a fitted effect of over 40% in size
Conditions: GBM patient neurospheres viability, ATP luminescence, 48 h; tumour line D
Procedure, shortened: (§1)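 Four patient lines of CD133+ GBM neurospheres were screened at several concentrations; hits were retested in those lines plus three slower-growing GBM lines, using 48-hour treatment and ATP-based viability.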
In the case of `CN(C)CCOc1ccc(/C(=C(/CCCl)c2ccccc2)c2ccccc2)cc1`, the Potency was 12.6 µM (active).
With `COc1ccc2c(c1)N(C[C@H](C)CN(C)C)c1ccccc1S2` the Potency was 12.6 µM (active).
With `CCN(CC)CCOCCOC(=O)C(CC)(CC)c1ccccc1` the Potency was 8.91 µM (active).

System: astro (control astrocytes)
Experiment: as above
Conditions: viability, ATP luminescence, 48 h; series mostly up to 45.9 µM; activity, negative = cell killing: at the top concentration
Procedure, shortened: as §1
For `CN(C)CCCSc1ccccc1NC(=O)/C=C/c1ccccc1`, the “activity, negative = cell killing” value was -28.5% (inactive).
In the case of `N[C@@H](Cc1cc(I)c(Oc2ccc(O)c(I)c2)c(I)c1)C(=O)O`, the “activity, negative = cell killing” value was -29% (inactive).
With `O=C(O)CCC(=O)c1ccc(-c2ccccc2)cc1` the “activity, negative = cell killing” value was -21.8% [at 21.2 µM] (inactive).
For `CC(=O)Nc1ccc(NC(=S)NC(=O)c2ccc(C(C)(C)C)cc2)cc1`, the Potency was 3.98 µM (active).
With `C/C(=C\C(=O)OCCCCCCCCC(=O)O)C[C@@H]1OC[C@H](C[C@@H]2O[C@H]2[C@@H](C)[C@H](C)O)[C@@H](O)[C@H]1O` the “activity, negative = cell killing” value was -1.37% (inactive).
In the case of `CC(C)(C)c1ccc(CN2CCN(C(c3ccccc3)c3ccc(Cl)cc3)CC2)cc1` (centres undefined), the Potency was 35.5 µM (active).
In the case of `Oc1ccc(/C=C/c2cc(O)cc(O)c2)cc1`, the Potency was 4.47 µM (active).
With `COc1ccc2nc(NC(=O)Nc3ccccc3)sc2c1` the Potency was 7.94 µM (active).
For `CO[C@H]1C[C@@H]2CC[C@@H](C)[C@@](O)(O2)C(=O)C(=O)N2CCCC[C@H]2C(=O)O[C@H]([C@H](C)C[C@@H]2CC[C@@H](OC(=O)C(C)(CO)CO)[C@H](OC)C2)CC(=O)[C@H](C)/C=C(\C)[C@@H](O)[C@@H](OC)C(=O)[C@H](C)C[C@H](C)/C=C/C=C/C=C/1C`, the “activity, negative = cell killing” value was -5.52% (inactive).
In the case of `O=C(OCc1ccccc1)c1ccc(O)cc1`, the “activity, negative = cell killing” value was -22.6% (inactive).
For `O=C1c2ccccc2C(=O)c2c1ccc(O)c2O`, the “activity, negative = cell killing” value was -15.2% (inactive).
In the case of `COc1ccc(C[C@H](C)NC[C@@H](O)c2ccc(O)c(NC=O)c2)cc1`, the “activity, negative = cell killing” value was -23.1% (inactive).
For `C=C1[C@H](CO)[C@@H](O)C[C@@H]1n1cnc2c(=O)[nH]c(N)nc21`, the “activity, negative = cell killing” value was -15.2% (inactive).
In the case of `CC1CC(OC(=O)C(O)c2ccccc2)CC(C)(C)C1` (centres undefined), the “activity, negative = cell killing” value was -12.7% (inactive).
With `C[C@H]1O[C@@H](O[C@H]2[C@@H](O)C[C@H](O[C@H]3[C@@H](O)C[C@H](O[C@H]4CC[C@@]5(C)[C@H](CC[C@@H]6[C@@H]5C[C@@H](O)[C@]5(C)[C@@H](C7=CC(=O)OC7)CC[C@]65O)C4)O[C@@H]3C)O[C@@H]2C)C[C@H](O)[C@@H]1O` the Potency was 0.316 µM (active).
For `CC(=O)Oc1cccc2c1C(=O)c1c(OC(C)=O)cc(C(=O)O)cc1C2=O`, the “activity, negative = cell killing” value was -26.2% (inactive).
